# PubChem BioAssay
# Inconclusive results are not listed. Calls of active or inactive are those of the source. Unless noted, no cut-off is given here; in the data, nearly all actives have AC50 up to about 26 µM.
# Tests used:
# [1] = growth inhibition of DIPG glioma cells, dose response, cell-based, SU-DIPG-XVII, MIPE5.0, CellTiter-Glo, qHTS (AID 1347060); conditions: SU-DIPG-XVII viability, CellTiter-Glo ATP luminescence;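 for AC50: cells exposed to compound for 48 hours before viability readout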
# [2] = JHH-DIPG-1 glioma cell viability, MIPE5.0 library, CellTiter-Glo luminescence, qHTS (AID 1347067); conditions: JHH-DIPG-1 glioma viability, CellTiter-Glo ATP luminescence;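 note: cells exposed to compound for 48 hours before readout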
# [3] = SU-DIPG-XXV glioma cell viability, MIPE5.0 library, qHTS (AID 1347068; cut-off not given, nearly all actives have IC50 up to about 30 µM;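 for IC50: cells exposed to compound for 48 hours before viability readout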)
# [4] = viability loss in pontine glioma line – cell-based, SU-DIPG-XXV, MIPE5.0, CellTiter-Glo, qHTS, dose response (AID 1347065); conditions: CellTiter-Glo ATP luminescence;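 note: cells exposed to compound for 48 hours before ATP readout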
structure (smiles),measurement,setting,value
Cn1ncc(NC(=O)c2nc(-c3c(F)cccc3F)sc2N)c1N1CC[C@@H](N)[C@H](F)CC1,outcome,[1],inactive
same,outcome,[2],inactive
CCCOc1ccc(CCc2nc3cc(-c4c(C)noc4C)ccc3n2CCN2CCOCC2)cc1,outcome,[1],inactive
same,AC50,[2],20.9 µM (active)
same,outcome,[3],inactive
CC#C[C@@H](CC(=O)O)c1ccc(OCc2cccc(-c3ccc(C(F)(F)F)cc3)c2)cc1,outcome,[1],inactive
same,outcome,[2],inactive
same,outcome,[3],inactive
CCNCCS(=O)(=O)NC[C@@]1(c2ccccc2)SC(NC(=O)C(C)(C)C)=NN1C(=O)C(C)(C)C,AC50,[1],0.00742 µM (active)
same,AC50,[4],0.00468 µM (active)
same,IC50,[3],0.00296 µM (active)
CCCOc1ccn2c(C(C)=O)cc(-c3ccccc3S(C)(=O)=O)c2c1,outcome,[1],inactive
same,outcome,[4],inactive
same,outcome,[3],inactive
N#Cc1cccc(-c2c[nH]c3ncnc(N4CCOCC4)c23)c1,outcome,[1],inactive
same,outcome,[4],inactive
same,outcome,[3],inactive
O=C(CCNC(=O)c1ccc(OC(F)(F)F)cc1)N[C@@H]1CCCc2ccccc21,AC50,[1],20.9 µM (active)
same,AC50,[2],8.33 µM (active)
same,outcome,[3],inactive
